Consider 29 compounds from PubChem BioAssay (NCATS).

Results filed as inconclusive are left out. Activity calls are given as the source filed them. Unless noted, calls follow the shape of the full dose curve.
% is scaled to controls: 0 for no effect and ±100 for the full control effect.

Sequence of Nucleoprotein (Lymphocytic choriomeningitis virus (strain Armstrong)) (P09992 whole entry, looked up): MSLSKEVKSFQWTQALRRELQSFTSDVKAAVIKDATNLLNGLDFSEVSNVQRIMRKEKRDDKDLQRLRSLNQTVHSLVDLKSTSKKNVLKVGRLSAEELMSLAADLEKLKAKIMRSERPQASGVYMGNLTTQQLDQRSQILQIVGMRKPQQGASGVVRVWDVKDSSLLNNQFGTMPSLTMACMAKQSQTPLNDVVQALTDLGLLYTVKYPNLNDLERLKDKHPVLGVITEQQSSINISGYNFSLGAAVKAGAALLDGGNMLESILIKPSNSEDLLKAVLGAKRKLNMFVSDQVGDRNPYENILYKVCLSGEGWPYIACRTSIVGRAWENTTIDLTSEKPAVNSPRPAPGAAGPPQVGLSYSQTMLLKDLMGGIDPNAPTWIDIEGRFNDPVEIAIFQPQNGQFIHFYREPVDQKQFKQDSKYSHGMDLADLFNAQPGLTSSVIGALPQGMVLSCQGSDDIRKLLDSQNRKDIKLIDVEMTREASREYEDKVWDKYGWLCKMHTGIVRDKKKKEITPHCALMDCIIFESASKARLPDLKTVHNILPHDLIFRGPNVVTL

Tested on in one experiment: not listed separately
Briefly: qHTS for Inhibitors of the Functional Ribonucleoprotein Complex (vRNP) of Lassa (LASV) Arenavirus: Viability assay - alamar blue signal for LASV Primary Screen (AID 1347083; calls by dose curve; tested in HEK293 reporter line; also: nearly all actives have a fitted effect of over 80% in size; also: potency is read from the fitted curve at half-maximal effect). The settings on record: cell viability, alamar blue fluorescence (LASV minigenome counter-screen); series mostly up to 57.5 µM; activity change, negative = reduced viability: at the top concentration. (In general: Quantitative high-throughput screening tests each substance at several concentrations.)
In the case of `CCS(=O)(=O)Nc1cccc(C(=C2CCCCC2)c2cnc[nH]2)c1`, the “activity change, negative = reduced viability” value was -7.74% (inactive).
Still for that read-out and setting: as for `OCc1cnc[nH]1`, the figure is 3.67% (inactive); as for `O=[N+]([O-])c1ccc2nc(N3CCNCC3)ccc2c1`, -8.54% (inactive); as for `CCN1C[C@@]2(COC)C3[C@@H](OC)C4[C@@H]1C3([C@@H]1C[C@]3(O)[C@H](OC(=O)c5ccccc5)[C@@H]1[C@]4(OC(C)=O)[C@@H](O)[C@@H]3OC)[C@H](OC)C[C@H]2O`, 16.1% (inactive).
Take `CN1CCc2cccc(Cl)c2CC1`: the “activity change, negative = reduced viability” value is 7.52% (inactive).
On the same count and under the same terms, as for `NCC(O)c1cc(O)c(O)cc1F` (centres undefined), the figure is 0.0476% (inactive).
Turning to `C[C@H](N)CN1CCc2ccc(Br)cc21`, the “activity change, negative = reduced viability” value was -4.86% (inactive).
As to `NC(=O)c1ccc(OCC(O)CN2CC=C(c3ccc(F)cc3)CC2)cc1` (centres undefined), the “activity change, negative = reduced viability” value is 7.41% (inactive).
As to `CCN(CCCl)Cc1ccccc1Br`, the “activity change, negative = reduced viability” value was 13.6% (inactive).
The same measure, in the same setting: as for `C=CCN1CC[C@]23c4c5ccc(O)c4O[C@@H]2/C(=N/N=C2\CC[C@@]4(O)C6Cc7ccc(O)c8c7[C@@]4(CCN6CC=C)[C@@H]2O8)CC[C@@]3(O)C1C5`, the figure is -23.6% (inactive); as for `CC(=O)NBr`, 2.89% (inactive); as for `CCCN1CCC[C@@H](c2cccc(O)c2)C1`, 13% (inactive).
Regarding `COc1cc(CC(C)N)c(OC)cc1I` (centres undefined), the “activity change, negative = reduced viability” value is 3.56% (inactive).
For `CNc1ccc2oc(C[C@H]3O[C@@]4(CC[C@H]3C)O[C@H]([C@H](C)C(=O)c3ccc[nH]3)[C@H](C)C[C@H]4C)nc2c1C(=O)O`, the Potency is 11.2 µM (active).
On the same count and under the same terms, under `CC(=O)c1c(O)c(C)c(O)c(Cc2c(O)c3c(c(C(=O)/C=C/c4ccccc4)c2O)OC(C)(C)C=C3)c1O` stands “inactive”.
In the case of `C[C@H](N)Cc1cccc(C(F)(F)F)c1`, the “activity change, negative = reduced viability” value was -121% (inactive).
Same read-out and setting: as for `NC(=O)COc1c(F)cc(SCCNS(=O)(=O)c2ccccc2)cc1F`, the figure is 0.576% (inactive).
Turning to `CC(C)(C)c1o[nH]c(=O)c1CC(N)C(=O)O` (centres undefined), the “activity change, negative = reduced viability” value is 7.14% (inactive).
The same measure, in the same setting: under `C[C@@H]1[C@@H]2Cc3ccc(O)cc3[C@@]1(C)CCN2CC1CC1` stands 4.51% (inactive); under `NC(Cc1ccc(N(CCCl)CCCl)cc1)C(=O)O` (centres undefined), -30.5% (inactive); under `CC(N)c1cccc(Cl)c1Cl` (centres undefined), 0.0892% (inactive).
Still for that read-out and setting: as for `NNC(=O)c1ccc(O)cc1`, the figure is 17.5% (inactive).
Same read-out and setting: under `C[N+]1(C)CCN(c2ccccc2)CC1` stands 4.31% (inactive).
As for `CCCN(CCC)C1CCc2cccc(O)c2C1` (centres undefined), the “activity change, negative = reduced viability” value was 19.4% (inactive).
Same read-out and setting: as for `CN(C(=O)Cc1ccc(Cl)c(Cl)c1)C(CN1CCCC1)c1cccc(OCC(=O)O)c1` (centres undefined), the figure is -1.01% (inactive); as for `C[N+](C)(C)CC#CCN1CCCC1=O`, 11.7% (inactive); as for `COc1ccc2[nH]cc(CCN)c2c1`, 8.25% (inactive).
The same measure, in the same setting: under `COc1ccc2c(c1)C13CCCCC1C(C2)N(C)CC3` (centres undefined) stands -0.581% (inactive).
Same read-out and setting: under `COc1ccc(OC)c(C(O)C(C)N)c1` (centres undefined) stands 6.08% (inactive).

Tested on in the next experiment: not listed separately
Briefly: qHTS for Inhibitors of the Functional Ribonucleoprotein Complex (vRNP) of Lymphocytic Choriomeningitis Arenaviruses (LCMV): Viability assay - alamar blue signal for LCMV Primary Screen (AID 1347085; calls by dose curve; tested in HEK293 reporter line; also: nearly all actives have a fitted effect of over 80% in size). Conditions: alamar blue viability counter-screen, LCMV vRNP screen cells; series mostly up to 57.5 µM; activity change, negative = lower viability: at the top concentration.
On to `CCS(=O)(=O)Nc1cccc(C(=C2CCCCC2)c2cnc[nH]2)c1`, for which the “activity change, negative = lower viability” value was 2.72% (inactive).
In the case of `OCc1cnc[nH]1`, the “activity change, negative = lower viability” value is 1.88% (inactive).
Same read-out and setting: under `O=[N+]([O-])c1ccc2nc(N3CCNCC3)ccc2c1` stands -14.3% (inactive).
Same read-out and setting: as for `CCN1C[C@@]2(COC)C3[C@@H](OC)C4[C@@H]1C3([C@@H]1C[C@]3(O)[C@H](OC(=O)c5ccccc5)[C@@H]1[C@]4(OC(C)=O)[C@@H](O)[C@@H]3OC)[C@H](OC)C[C@H]2O`, the figure is 20% (inactive).
Still for that read-out and setting: under `CN1CCc2cccc(Cl)c2CC1` stands 15.7% (inactive).
As to `NCC(O)c1cc(O)c(O)cc1F` (centres undefined), the “activity change, negative = lower viability” value is 15.1% (inactive).
With `C[C@H](N)CN1CCc2ccc(Br)cc21`, the “activity change, negative = lower viability” value is -10.8% (inactive).
Same read-out and setting: under `NC(=O)c1ccc(OCC(O)CN2CC=C(c3ccc(F)cc3)CC2)cc1` (centres undefined) stands 20.9% (inactive); under `CCN(CCCl)Cc1ccccc1Br`, -0.702% (inactive).
Still for that read-out and setting: as for `C=CCN1CC[C@]23c4c5ccc(O)c4O[C@@H]2/C(=N/N=C2\CC[C@@]4(O)C6Cc7ccc(O)c8c7[C@@]4(CCN6CC=C)[C@@H]2O8)CC[C@@]3(O)C1C5`, the figure is -20.4% (inactive); as for `CC(=O)NBr`, 2.26% (inactive); as for `CCCN1CCC[C@@H](c2cccc(O)c2)C1`, 1.44% (inactive).
As to `COc1cc(CC(C)N)c(OC)cc1I` (centres undefined), the “activity change, negative = lower viability” value is 5.8% (inactive).
Consider `CNc1ccc2oc(C[C@H]3O[C@@]4(CC[C@H]3C)O[C@H]([C@H](C)C(=O)c3ccc[nH]3)[C@H](C)C[C@H]4C)nc2c1C(=O)O`, for which the “activity change, negative = lower viability” value is -33% (inactive).
Turning to `CC(=O)c1c(O)c(C)c(O)c(Cc2c(O)c3c(c(C(=O)/C=C/c4ccccc4)c2O)OC(C)(C)C=C3)c1O`, the Potency result was “inactive”.
Regarding `C[C@H](N)Cc1cccc(C(F)(F)F)c1`, the “activity change, negative = lower viability” value was -95.8% (inactive).
As for `NC(=O)COc1c(F)cc(SCCNS(=O)(=O)c2ccccc2)cc1F`, the “activity change, negative = lower viability” value is -3.1% (inactive).
Turning to `C[C@@H]1[C@@H]2Cc3ccc(O)cc3[C@@]1(C)CCN2CC1CC1`, the “activity change, negative = lower viability” value was -6.29% (inactive).
The same measure, in the same setting: as for `NC(Cc1ccc(N(CCCl)CCCl)cc1)C(=O)O` (centres undefined), the figure is -22.7% (inactive); as for `CC(N)c1cccc(Cl)c1Cl` (centres undefined), 6.54% (inactive).
For the compound `NNC(=O)c1ccc(O)cc1`, the “activity change, negative = lower viability” value was 14.8% (inactive).
Consider `C[N+]1(C)CCN(c2ccccc2)CC1`, for which the “activity change, negative = lower viability” value is 12.7% (inactive).
As to `CCCN(CCC)C1CCc2cccc(O)c2C1` (centres undefined), the “activity change, negative = lower viability” value was -21.4% (inactive).
Still for that read-out and setting: as for `CN(C(=O)Cc1ccc(Cl)c(Cl)c1)C(CN1CCCC1)c1cccc(OCC(=O)O)c1` (centres undefined), the figure is 1.3% (inactive); as for `C[N+](C)(C)CC#CCN1CCCC1=O`, 2.23% (inactive); as for `COc1ccc2[nH]cc(CCN)c2c1`, 4.1% (inactive).
For the compound `COc1ccc2c(c1)C13CCCCC1C(C2)N(C)CC3` (centres undefined), the “activity change, negative = lower viability” value was -3.87% (inactive).
As to `COc1ccc(OC)c(C(O)C(C)N)c1` (centres undefined), the “activity change, negative = lower viability” value was -8.81% (inactive).

The next experiment has as its target Nucleoprotein (Lymphocytic choriomeningitis virus (strain Armstrong)) (UniProt P09992). The experiment in a line: qHTS for Inhibitors of the Functional Ribonucleoprotein Complex (vRNP) of Lymphocytic Choriomeningitis Arenaviruses (LCMV): LCMV Primary Screen - GLuc reporter signal (AID 1347086). Also: nearly all actives have a fitted effect of over 70% in size. Conditions: LCMV minigenome vRNP cell assay, Gaussia luciferase reporter; series mostly up to 57.5 µM; activity change, negative = inhibition: at the top concentration.
As for `CCS(=O)(=O)Nc1cccc(C(=C2CCCCC2)c2cnc[nH]2)c1`, the “activity change, negative = inhibition” value is -5.92% (inactive).
The same measure, in the same setting: as for `OCc1cnc[nH]1`, the figure is 17.8% (inactive).
On the same count and under the same terms, under `O=[N+]([O-])c1ccc2nc(N3CCNCC3)ccc2c1` stands -35.2% (inactive); under `CCN1C[C@@]2(COC)C3[C@@H](OC)C4[C@@H]1C3([C@@H]1C[C@]3(O)[C@H](OC(=O)c5ccccc5)[C@@H]1[C@]4(OC(C)=O)[C@@H](O)[C@@H]3OC)[C@H](OC)C[C@H]2O`, 25% (inactive); under `CN1CCc2cccc(Cl)c2CC1`, -2.57% (inactive).
On to `NCC(O)c1cc(O)c(O)cc1F` (centres undefined), for which the “activity change, negative = inhibition” value is 11.2% (inactive).
The same measure, in the same setting: under `C[C@H](N)CN1CCc2ccc(Br)cc21` stands -23.6% (inactive); under `NC(=O)c1ccc(OCC(O)CN2CC=C(c3ccc(F)cc3)CC2)cc1` (centres undefined), -1.52% (inactive); under `CCN(CCCl)Cc1ccccc1Br`, 0.617% (inactive).
Turning to `C=CCN1CC[C@]23c4c5ccc(O)c4O[C@@H]2/C(=N/N=C2\CC[C@@]4(O)C6Cc7ccc(O)c8c7[C@@]4(CCN6CC=C)[C@@H]2O8)CC[C@@]3(O)C1C5`, the “activity change, negative = inhibition” value was 0.224% (inactive).
Turning to `CC(=O)NBr`, the “activity change, negative = inhibition” value was 8.05% (inactive).
The same measure, in the same setting: as for `CCCN1CCC[C@@H](c2cccc(O)c2)C1`, the figure is 2.81% (inactive).
As to `COc1cc(CC(C)N)c(OC)cc1I` (centres undefined), the “activity change, negative = inhibition” value is 10.8% (inactive).
On the same count and under the same terms, as for `CNc1ccc2oc(C[C@H]3O[C@@]4(CC[C@H]3C)O[C@H]([C@H](C)C(=O)c3ccc[nH]3)[C@H](C)C[C@H]4C)nc2c1C(=O)O`, the figure is -26% (inactive).
For the compound `CC(=O)c1c(O)c(C)c(O)c(Cc2c(O)c3c(c(C(=O)/C=C/c4ccccc4)c2O)OC(C)(C)C=C3)c1O`, the Potency entry was “inactive”.
Consider `C[C@H](N)Cc1cccc(C(F)(F)F)c1`, for which the “activity change, negative = inhibition” value was -55.6% (inactive).
On to `NC(=O)COc1c(F)cc(SCCNS(=O)(=O)c2ccccc2)cc1F`, for which the “activity change, negative = inhibition” value was -17.1% (inactive).
In the case of `C[C@@H]1[C@@H]2Cc3ccc(O)cc3[C@@]1(C)CCN2CC1CC1`, the “activity change, negative = inhibition” value is 6.23% (inactive).
Same read-out and setting: as for `CC(N)c1cccc(Cl)c1Cl` (centres undefined), the figure is 32.2% (inactive).
As to `NNC(=O)c1ccc(O)cc1`, the “activity change, negative = inhibition” value is 2.03% (inactive).
For `C[N+]1(C)CCN(c2ccccc2)CC1`, the “activity change, negative = inhibition” value was 9.42% (inactive).
Still for that read-out and setting: under `CCCN(CCC)C1CCc2cccc(O)c2C1` (centres undefined) stands 7.15% (inactive); under `CN(C(=O)Cc1ccc(Cl)c(Cl)c1)C(CN1CCCC1)c1cccc(OCC(=O)O)c1` (centres undefined), 19.6% (inactive); under `C[N+](C)(C)CC#CCN1CCCC1=O`, 5.79% (inactive).
Turning to `COc1ccc2[nH]cc(CCN)c2c1`, the “activity change, negative = inhibition” value was 2.36% (inactive).
Take `COc1ccc2c(c1)C13CCCCC1C(C2)N(C)CC3` (centres undefined): the “activity change, negative = inhibition” value was 4.8% (inactive).
For `COc1ccc(OC)c(C(O)C(C)N)c1` (centres undefined), the “activity change, negative = inhibition” value is -4.32% (inactive).
